Screen size: about 5,500 compounds; about 2,000 (36%) were called active. Roughly 18% stayed inconclusive and do not appear here. Rule as the data show it: active = normalized growth mostly below about 0.91 (no sharp cut-off); inconclusive = no clear call, values can overlap the other calls; inactive = mostly above about 0.92. The list shows a part of the results.
Experiment: chemical genetic growth profiling, strain panel (AID 1159580);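 also: tested at 20 µM; growth read once vehicle control cultures reached saturation at 30 °C; 1 = growth at the plate median or of vehicle wells; lower values mean less growth of the strain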
Conditions: S. cerevisiae deletion strains, growth OD

Measured: normalized growth

COc1cc(OC)c(C(C)=O)c(O)c1C
active: locus YBR009C, strain hhf1, stronger effect = lower value 0.88 | locus YBR023C, strain chs3, stronger effect = lower value 0.905 | locus YCL011C, strain gbp2, stronger effect = lower value 0.905 | locus YDR159W, strain sac3, stronger effect = lower value 0.847 | locus YER155C, strain BEM2 (second series), stronger effect = lower value 0.735 | locus YGL227W, strain vid30, stronger effect = lower value 0.913 | locus YGL240W, strain doc1, stronger effect = lower value 0.812 | locus YLR221C, strain rsa3, stronger effect = lower value 0.884 | locus YLR262C, strain YPT6 (second series), stronger effect = lower value 0.856 | locus YLR320W, strain mms22, stronger effect = lower value 0.87 | locus YML120C, strain ndi1, stronger effect = lower value 0.889 | locus YOR270C, strain vph1, stronger effect = lower value 0.744 | locus YOR290C, strain snf2, stronger effect = lower value 0.83
inactive: locus YAL021C, strain ccr4, stronger effect = lower value 0.991 | locus YAL026C, strain drs2, stronger effect = lower value 0.908 | locus YAL030W, strain snc1, stronger effect = lower value 0.953 | locus YBL061C, strain skt5, stronger effect = lower value 0.923 | locus YBR171W, strain sec66, stronger effect = lower value 0.945 | locus YBR231C, strain swc5, stronger effect = lower value 0.934 | locus YBR279W, strain paf1, stronger effect = lower value 0.951 | locus YCL016C, strain dcc1, stronger effect = lower value 0.956 | locus YCL061C, strain MRC1, stronger effect = lower value 0.937 | locus YCL069W, strain vba3, stronger effect = lower value 0.942 | locus YCR088W, strain abp1, stronger effect = lower value 0.937 | locus YDL005C, strain med2, stronger effect = lower value 0.978 | locus YDL040C, strain nat1, stronger effect = lower value 0.949 | locus YDR001C, strain nth1, stronger effect = lower value 0.939 | locus YDR069C, strain doa4, stronger effect = lower value 0.948 | locus YDR137W, strain rgp1, stronger effect = lower value 0.859 | locus YDR195W, strain ref2 1.13 | locus YDR297W, strain sur2, stronger effect = lower value 0.941 | locus YDR334W, strain swr1, stronger effect = lower value 0.946 | locus YDR335W, strain msn5, stronger effect = lower value 0.95 | locus YDR392W, strain spt3, stronger effect = lower value 0.758 | locus YEL003W, strain gim4, stronger effect = lower value 0.923 | locus YEL037C, strain rad23, stronger effect = lower value 0.938 | locus YEL061C, strain CIN8 (second series), stronger effect = lower value 0.931 | locus YER015W, strain faa2, stronger effect = lower value 0.955 | locus YER016W, strain bim1, stronger effect = lower value 0.954 | locus YER111C, strain swi4, stronger effect = lower value 0.95 | locus YFR010W, strain ubp6, stronger effect = lower value 0.932 | locus YGL167C, strain pmr1, stronger effect = lower value 0.945 | locus YGL173C, strain kem1, stronger effect = lower value 0.921 | locus YGL253W, strain hxk2, stronger effect = lower value 0.935 | locus YHR013C, strain ard1, stronger effect = lower value 0.875 | locus YHR027C, strain rpn1, stronger effect = lower value 0.969 | locus YHR030C, strain SLT2, stronger effect = lower value 0.931 | locus YHR079C, strain IRE1, stronger effect = lower value 0.935 | locus YHR142W, strain chs7, stronger effect = lower value 0.877 | locus YJL092W, strain hpr5, stronger effect = lower value 0.946 | locus YJL095W, strain BCK1 (second series), stronger effect = lower value 0.944 | locus YJL095W, strain BCK1, stronger effect = lower value 0.927 | locus YJL115W, strain asf1, stronger effect = lower value 0.944 | locus YJL129C, strain trk1, stronger effect = lower value 0.903 | locus YJL154C, strain vps35, stronger effect = lower value 0.939 | locus YJL164C, strain tpk1, stronger effect = lower value 0.93 | locus YJL166W, strain qcr8, stronger effect = lower value 0.912 | locus YJL187C, strain SWE1, stronger effect = lower value 0.945 | locus YJR066W, strain TOR1, stronger effect = lower value 0.855 | locus YKL160W, strain elf1, stronger effect = lower value 0.956 | locus YKR026C, strain gcn3, stronger effect = lower value 0.93 | locus YKR091W, strain srl3, stronger effect = lower value 0.946 | locus YLL001W, strain dnm1, stronger effect = lower value 0.939 | locus YLL026W, stronger effect = lower value 0.953 | locus YLL041C, strain sdh2, stronger effect = lower value 0.961 | locus YLR027C, strain aat2, stronger effect = lower value 0.962 | locus YLR113W, strain HOG1, stronger effect = lower value 0.901 | locus YLR258W, strain gsy2, stronger effect = lower value 0.933 | locus YLR342W, strain FKS1, stronger effect = lower value 0.954 | locus YLR357W, strain rsc2, stronger effect = lower value 0.942 | locus YLR370C, strain arc18, stronger effect = lower value 0.938 | locus YLR384C, strain iki3, stronger effect = lower value 0.974 | locus YMR058W, strain fet3, stronger effect = lower value 0.908 | locus YMR125W, strain sto1, stronger effect = lower value 0.984 | locus YMR129W, stronger effect = lower value 0.944 | locus YMR205C, strain PFK2, stronger effect = lower value 0.903 | locus YMR231W, strain pep5, stronger effect = lower value 0.982 | locus YNL071W, strain lat1, stronger effect = lower value 0.919 | locus YNL183C, strain NPR1, stronger effect = lower value 0.887 | locus YNL209W, strain ssb2, stronger effect = lower value 0.96 | locus YNL248C, strain rpa49, stronger effect = lower value 0.917 | locus YNL322C, strain KRE1 (second series), stronger effect = lower value 0.927 | locus YNR049C, strain mso1, stronger effect = lower value 0.937 | locus YOR001W, strain rrp6, stronger effect = lower value 0.95 | locus YOR070C, strain gyp1, stronger effect = lower value 0.937 | locus YOR080W, strain dia2, stronger effect = lower value 0.943 | locus YOR083W, strain WHI5, stronger effect = lower value 0.942 | locus YOR106W, strain vam3, stronger effect = lower value 0.91 | locus YOR231W, strain MKK1, stronger effect = lower value 0.96 | locus YOR265W, strain rbl2, stronger effect = lower value 0.962 | locus YPL051W, strain arl3, stronger effect = lower value 0.972 | locus YPL078C, strain atp4, stronger effect = lower value 0.908 | locus YPL106C, strain sse1, stronger effect = lower value 0.9 | locus YPL240C, strain hsp82, stronger effect = lower value 0.94 | locus YPL256C, strain CLN2, stronger effect = lower value 0.91

Source: PubChem BioAssay AID1159580 (chemical genetic matrix, 2015)
